This experiment deals with Sonic hedgehog protein (Shh). The experiment can be described thus: Sonic hedgehog microarray binding compounds – biochemical, small-molecule microarray, 635/667 nm fluorescence, primary screen (AID 1151).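 Further: Shh protein binding to compounds spotted on small-molecule microarray slides; score combines spot fluorescence intensity with signal-to-noise across triplicate slides.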 Conditions: 635 nm fluorescence, higher = more signal.
`Cc1ccccc1C(O)C1C=CC2C(=O)N(c3ccccc3)C(=O)C2N1Nc1ccccc1F` (stereo not given) displayed a composite z-score of -0.255.

`COC(=O)[C@@]1(CCS(=O)(=O)c2ccccc2)N=C(c2ccc(OCCCO)cc2)O[C@H]1c1ccccc1N=[N+]=[N-]` had a composite z-score of 1.2.

`C=C(CCCC)C(=O)CC[C@H](OC(=O)c1cccnc1)c1ccc(CO)o1` showed a composite z-score of 1.6.

With `COCCOC(=O)N1C(=O)[C@@]2(c3cc(C#CC4(O)CCCCCC4)ccc31)[C@H](c1ccc(OCCO)cc1)N1[C@H](c3ccccc3)[C@H](c3ccccc3)OC(=O)[C@H]1[C@@H]2C(N)=O`, the composite z-score turned out to be 1.33.

In the case of `CN(C)C(=O)[C@]1(Cc2ccccc2)N=C(c2ccc(OCCCO)cc2)O[C@@H]1c1ccccc1`, the composite z-score was -0.46.

For `COc1ccc(C#Cc2ccc3c(c2)[C@]2(C(=O)N3)[C@H](C(=O)Nc3nc4ccccc4s3)[C@H]3C(=O)O[C@H](c4ccccc4)[C@H](c4ccccc4)N3[C@@H]2c2ccc(OCCO)cc2)cc1`, the composite z-score came out at 1.06.

The molecule `CCOC(=O)C[C@H]1[C@H](OC(=O)c2ccc(C(=O)c3ccccc3)cc2)[C@@H](NC(=O)c2ccc3ccccc3c2)c2cc(OCCCO)ccc2N1C(=O)c1ccc2ccccc2n1` showed a composite z-score of 0.94.

As for `CN(C)CCCCNC(=O)[C@H]1C[C@H]2C(=O)N[C@@H](Cc3ccccc3)C(=O)N2[C@H]1c1cccc(OCCO)c1`, the composite z-score amounted to 0.878.

Molecule `C=C(CC1([C@@H](NP(=O)(c2ccccc2)c2ccccc2)[C@H]2C[C@@H]2CCN(C(=O)OCC)S(=O)(=O)c2ccc(C)cc2)CC1)c1ccccc1` showed a composite z-score of -1.18.

`C=C(CCCC)/C(=C/C[C@H](OC(C)=O)c1cccc(OCCO)c1)c1cc(C(=O)OC)ccc1OC` returned a composite z-score of 0.454.

Take `C=CCNC(=O)[C@H]1[C@@H]2C(=O)O[C@@H](c3ccccc3)[C@@H](c3ccccc3)N2[C@@H](c2ccccc2OCCO)[C@]12C(=O)N(C(=O)OCCOC)c1ccccc12`: the composite z-score is 1.14.

In turn, `O=C1OCCC/C=C\[C@H]2OC34C=CCN(Cc5ccccc5)C(=O)[C@H]3N(CCCCCO)C(=O)[C@@H]4C12` (stereo not given in full) had a composite z-score of 0.168.

In turn, `CC(C)(C)OC(=O)CC[C@]1(C(=O)N2CCOCC2)N=C(c2ccc(OCCCO)cc2)O[C@H]1c1ccccc1CN=[N+]=[N-]` gave a composite z-score of 0.242.

Molecule `CCCC=C(CCC)[C@@H](NC(=O)c1ccco1)c1ccc(C(=O)OC)cc1` came in with a composite z-score of -0.276.

In the case of `COC(=O)c1c(CC[C@@H](CO)NC(=O)N[C@@H](Cc2ccccc2)Cn2cc(-c3cncn3C)nn2)oc(C(C)=O)c1C(=O)OC`, the composite z-score worked out at 1.75.

Take `COC(=O)[C@@]1(Cc2ccc(OC)cc2)[C@H]2c3cc(C(=O)N(C)C)n(Cc4ccsc4Br)c3C[C@H]2CN1C(=O)c1ccccc1`: the composite z-score was determined as 0.105.

Consider `C=CCC(OC(C)=O)[C@@H]1[C@@H](N(Cc2ccc(-c3ccccc3)cc2)C(=O)c2ccc(-c3ccccc3)cc2)c2cc(OCCCO)ccc2N1C(=O)c1ccc2ccccc2n1` (stereo not given in full), for which the composite z-score turned out to be 0.767.

Take `O=C1c2ccccc2[C@](Cc2ccccc2I)(C(=O)O)[C@H](c2ccc(CO)cc2)N1Cc1ccccc1`: the composite z-score is -0.282.

`COCC(=C=CC[C@@H](O)c1cccc(OCCO)c1)C[C@@H](O)COCc1ccccc1` showed a composite z-score of 0.436.

Turning to `C[N+](C)(C)CCCCCCNC(=O)[C@@H]1C[C@@H]2C(=O)N[C@@H](Cc3ccccc3)C(=O)N2[C@@H]1c1ccc(O)cc1`, the composite z-score is 2.07.

On to `COCCOC(=O)N1C(=O)[C@@]2(c3ccccc31)[C@H](c1ccc(OCCO)cc1)N1[C@H](c3ccccc3)[C@H](c3ccccc3)OC(=O)[C@H]1[C@@H]2C(=O)N1CCN(c2ncccn2)CC1`, for which the composite z-score came out at 1.86.

As to `COCCOC(=O)N1C(=O)[C@@]2(c3cc(C#CCCO)ccc31)[C@H](c1ccccc1OCCO)N1[C@H](c3ccccc3)[C@H](c3ccccc3)OC(=O)[C@H]1[C@@H]2C(=O)N1CCc2cc(OC)c(OC)cc2C1`, the composite z-score was determined as 1.2.

In turn, `C=CCC(OC(C)=O)[C@@H]1[C@@H](N(Cc2cc3ccccc3o2)C(=O)Cc2ccc(OC)cc2)c2cc(OCCCO)ccc2N1C(=O)Cc1ccc(OC)cc1` (stereo not given in full) registered a composite z-score of 0.551.

In turn, `CC(C)C[C@H]1NC(=O)[C@@]23C(=O)N[C@@H](Cc4ccccc4)C2[C@H](C)[C@@]2(C)O[C@H]2C3/C=C/C/C=C\CNC(=O)[C@@H]2CCCN2C1=O` (stereo not given in full) showed a composite z-score of 1.55.

`COCCOC(=O)N1C(=O)[C@@]2(c3cc(C#CCC(C(=O)OC)C(=O)OC)ccc31)[C@H](c1ccc(OCCO)cc1)N1[C@H](c3ccccc3)[C@H](c3ccccc3)OC(=O)[C@H]1[C@@H]2C(=O)N1CCCCCCC1` displayed a composite z-score of 1.58.

Take `COCC(=C=CC[C@@H](O)c1ccc(OCCO)cc1)C[C@@H](O)COCc1ccccc1`: the composite z-score came to 1.54.

Molecule `COC(=O)[C@@H]1N=C(c2ccc(OCCCO)cc2)O[C@@H]1c1ccccc1CN=[N+]=[N-]` displayed a composite z-score of 0.0121.

The molecule `C=C(COC)C(=O)CC[C@@H](OC(C)=O)c1ccc(OCCO)cc1` gave a composite z-score of 1.64.

Take `O=C(NCCO)C1=C[C@H](Oc2ccccc2I)[C@@H](O)[C@H](NCc2ccc(F)cc2)C1`: the composite z-score is 2.08.

`O=C1O[C@@H](c2ccccc2)[C@@H](c2ccccc2)N2[C@@H](c3ccc(OCCO)cc3)[C@]3(C(=O)Nc4ccc(C#CCCO)cc43)[C@@H](C(=O)Nc3nc4ccccc4s3)[C@H]12`: the composite z-score turned out to be 0.589.

Regarding `NCCCC[C@@H]1NC(=O)[C@H]2C[C@@H](C(=O)O)[C@@H](c3cccc(OCCO)c3)N2C1=O`, the composite z-score is 1.85.

`COCCOC(=O)N1C(=O)[C@@]2(c3cc(C#CCCO)ccc31)[C@H](C(=O)N1CCc3cc(OC)c(OC)cc3C1)[C@H]1C(=O)O[C@H](c3ccccc3)[C@H](c3ccccc3)N1[C@@H]2c1ccccc1OCCO`: the composite z-score worked out at 1.69.

As for `COC(=O)[C@@]1(Cc2ccccc2)[C@@H]2[C@@H](CC(=O)[C@H]2CC(=O)C(=O)N(C)C)CN1C(=O)c1ccccc1`, the composite z-score is -0.829.

`O=C1O[C@H](c2ccccc2)[C@H](c2ccccc2)N2[C@H]1[C@@H](C(=O)N1CCN(c3ncccn3)CC1)[C@]1(C(=O)Nc3ccccc31)[C@H]2c1ccc(O)cc1` came in with a composite z-score of 0.0388.

Take `CCOC(=O)C1=CC[C@@H](c2ccccc2Cl)N(S(=O)(=O)c2ccc(C)cc2)[C@H]1c1cccc(OC)c1`: the composite z-score is -0.476.

For the origin of these results see PubChem BioAssay.
